Measured values published in PubChem BioAssay AID1851 (National Center for Advancing Translational Sciences (NCATS), 2009).
Several values for one entry are separate records, joined by “and”; a condition that tells them apart may be missing. Equal entries are not always repeated. In all, about 16,000 compounds went through this assay and about 2,600 (16%) were called active. Another 20% or so got no clear call; they are omitted. Calls come from the whole dose curve; as a rule, active = well fitted curve in the direction sought with a large enough effect; inconclusive = small, poorly fitted or top-dose-only effect, or effect the other way; inactive = no such curve, though single readings can be large or run the other way. These entries were drawn from the full list.

target: Cytochrome P450 2D6 (Homo sapiens) (UniProt P10635); assay: Cytochrome panel assay with activity outcomes; settings: recombinant CYP, pro-luciferin dealkylation, luminescence, p450-cyp2d6; series mostly up to 57.1 µM; activity, negative = inhibition: at the top concentration
% is set by controls: 0 for no effect and ±100 for the full control effect.

Sequence of Cytochrome P450 2D6 (Homo sapiens) (P10635 whole entry, looked up): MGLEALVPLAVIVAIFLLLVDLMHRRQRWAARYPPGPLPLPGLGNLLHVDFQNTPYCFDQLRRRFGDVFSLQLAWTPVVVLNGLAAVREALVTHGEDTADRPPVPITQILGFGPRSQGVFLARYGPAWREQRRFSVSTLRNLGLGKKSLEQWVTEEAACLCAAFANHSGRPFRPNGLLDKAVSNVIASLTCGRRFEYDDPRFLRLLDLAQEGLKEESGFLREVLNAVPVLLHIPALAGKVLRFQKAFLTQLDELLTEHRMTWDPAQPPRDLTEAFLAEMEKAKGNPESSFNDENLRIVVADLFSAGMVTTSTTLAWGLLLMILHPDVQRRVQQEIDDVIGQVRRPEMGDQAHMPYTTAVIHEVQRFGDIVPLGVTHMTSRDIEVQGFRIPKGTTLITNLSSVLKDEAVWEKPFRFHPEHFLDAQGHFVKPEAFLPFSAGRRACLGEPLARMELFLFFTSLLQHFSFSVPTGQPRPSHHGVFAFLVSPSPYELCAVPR

| SMILES | activity, negative = inhibition | AC50 |
| --- | --- | --- |
| COc1ccc(S(=O)(=O)N(CC(=O)NCC2CCCO2)c2ccc(F)cc2)cc1OC (stereo unspecified) | -5.47% (inactive) |  |
| NS(=O)(=O)c1ccc(N=Nc2ccc(O)c(C(=O)O)c2)cc1 | -7.58% [at 11.4 µM] (inactive) |  |
| N#Cc1sc2nc(-c3cccs3)cc(-c3ccc(Cl)cc3)c2c1N | -1.86% (inactive) |  |
| COC(=O)[C@@H]1C[C@H]1[C@@H](NC(=O)c1ccccc1)c1ccccc1 | -12% (inactive) |  |
| CC(OC(=O)Cn1c(C(F)(F)F)nc2ccccc21)C(N)=O (stereo unspecified) | 0.379% (inactive) |  |
| O=C(OCCNC(=O)c1ccc2ccccc2n1)c1ccc(F)cc1 |  | 15.8 µM (active) |
| O=C(O)CNCCc1ccccc1 | 3.94% [at 11.4 µM] (inactive) |  |
| O=C(c1csnn1)N1CCC2(CCN(Cc3nccs3)CC2)CC1 | 2.94% (inactive) |  |
| Cc1ccc(-n2c3c(c(=O)[nH]c2=O)C(C(F)(F)F)(C(F)(F)F)NC(=O)N3)cc1 | -1.45% (inactive) |  |
| Cc1ccc2nc(SCc3nnc(-c4ccccc4[N+](=O)[O-])o3)c(C#N)cc2c1 | -4.06% (inactive) |  |
| C[C@@H]1CCCC(CC(=O)O)(CC(=O)O)C1 | 0.077% [at 11.4 µM] (inactive) |  |
| O=C(CSc1nc2ccc([N+](=O)[O-])cc2s1)c1ccc2ccccc2c1 | -13.4% [at 11.4 µM] (inactive) |  |
| Cc1noc(NS(=O)(=O)c2ccc(NC(=O)CC34CC5CC(CC(Br)(C5)C3)C4)cc2)c1C | 13% (inactive) |  |
| COc1ccc2c(c1)CCC1C2CC[C@]2(C)[C@H](NCCCCCCN3C(=O)C=CC3=O)CC[C@@H]12 (stereo partly specified) | 1.35% (inactive) |  |
| Nc1ncnc2nc(N3CCN(CCO)CC3)[nH]c12 | 6.88% [at 11.4 µM] (inactive) |  |
| CC1(C)S[C@@H]2[C@H](NC(=O)[C@@H](N)c3ccc(O)cc3)C(=O)N2[C@H]1C(=O)O | 3.49% [at 25.6 µM] (inactive) |  |
| N#CC(C#N)=NNc1ccc2cn[nH]c2c1 | -16.6% [at 11.4 µM] (inactive) |  |
| Cc1noc(C)c1C(=O)N1CCC2(CCN(Cc3ccccc3)CC2)CC1 | -1.81% (inactive) |  |
| CN(C)c1ncnc2ccc(-c3ccoc3)cc12 |  | 10 µM (active) |
| COc1ccc(Cc2nnc(NC(=O)c3ccc(Cl)c([N+](=O)[O-])c3)s2)cc1 | 9.11% (inactive) |  |
| O=S(=O)(O)c1ccc(-c2nnc(-c3ccccn3)nc2-c2ccc(S(=O)(=O)O)o2)o1 | 16.6% [at 11.4 µM] (inactive) |  |
| Cc1c(O)c(=O)n(-c2ccccc2)n1C | -4.44% [at 25.6 µM] (inactive) |  |
| C[N+]1(CCCC[N+]2(C)CCCCCCC2)CCCCCCC1 | -7.84% [at 11.4 µM] (inactive) |  |
| Cc1cccc(C(=O)Nc2nnc(-c3ccc(C(C)(C)C)cc3)s2)c1 | 7.99% (inactive) |  |
| COc1ccc(Nc2ncnc3sc(-c4ccccc4)cc23)cc1 |  | 28.2 µM (active) |
| COC(=O)C1CCN(c2cc(=O)n(C3CCCCC3)c(=O)[nH]2)CC1 | 14.8% (inactive) |  |

| SMILES | activity, negative = inhibition | AC50 |
| --- | --- | --- |
| COc1ncc2nc(-c3cc(F)cc(F)c3)c(=O)n(C3CC3)c2n1 | -14.2% (inactive) |  |
| CCCOc1ccc(OCCNC2CCCC2)cc1 |  | 1.26 µM (active) |
| COc1cc2c(cc1NC(=O)Nc1ccccc1)oc1ccccc12 |  | 10 µM (active) |
| Cc1c(NC(=O)/C=C/C(=O)O)cccc1[N+](=O)[O-] | 0.595% (inactive) |  |
| Cc1ccc(N2CC(C(=O)Nc3cc(C)on3)CC2=O)cc1 (stereo unspecified) | -5.5% (inactive) |  |
| COc1ccc(NC(=O)C2(c3ccc(NC(=O)c4ccc(C)cc4)cc3)CCCC2)cc1 | -1.99% (inactive) |  |
| COc1ccccc1CNc1ncncc1-c1ccccc1C(F)(F)F |  | 2 µM (active) |
| CC(C)(C)NC(=O)C(c1ccccn1)N(C(=O)C1CSC(=O)C1)c1ccc(F)cc1 (stereo unspecified) | -21.8% (inactive) |  |
| O=C(NC1CCCc2ccccc21)c1ccc(=O)[nH]c1 (stereo unspecified) |  | 28.2 µM (active) |
| Cc1ccc(C(=O)O)cc1N1C(=O)c2cccc3cc(Br)cc(c23)C1=O | 2.76% (inactive) |  |
| CCn1c(COc2ccc(C)cc2)nnc1SCc1ccc(C#N)cc1 | -22.7% (inactive) |  |
| Cc1cc(OCCn2cc(/C(N)=N/O)c3ccccc32)ccc1Cl |  | 3.98 µM (active) |
| Cc1ccc(-c2nc3ccccc3s2)cc1NC(=S)NC(=O)c1ccccc1 | 2.81% (inactive) |  |
| COCCCn1c(=S)[nH]c2ncccc2c1=O | -7.67% (inactive) |  |
| CCCCOc1ccc(C(=O)NCc2ccco2)cc1 | -28.9% (inactive) |  |
| Fc1ccc(CSc2ncnc3sc4c(c23)CCCC4)cc1 | -16.6% (inactive) |  |
| O=C(O)[C@@H](O)c1ccc(F)cc1 | 4.43% [at 11.4 µM] (inactive) |  |
| COc1ccc(NC(=O)c2ccc3c(=O)n(Cc4ccco4)c(=S)[nH]c3c2)c(OC)c1 | -14.5% (inactive) |  |
| Cc1cc(C)c(NC(=O)CSc2nnc(Cc3cccn3C)n2-c2ccc(F)cc2)c(C)c1 | -28.9% (inactive) |  |
| Cc1noc(C)c1-c1ccc2ncnc(NCc3cccs3)c2c1 |  | 20 µM (active) |
| Cc1nc2c(c(-c3ccccc3)c1C#N)C(=O)c1ccccc1-2 | 15.6% (inactive) |  |
| C/C(CCN1CCc2nc(-c3ccccc3)c(-c3ccccc3)cc2C1)=N\O[C@@H](C)c1cn([C@H](CO)Cc2ccccc2)nn1 | -8.59% [at 11.4 µM] (inactive) and -16.7% [at 11.4 µM] (inactive) |  |
| Cc1cc(NC(=O)c2ccco2)ccc1-n1cnnn1 | -7.42% (inactive) |  |
| Cc1cc(C)c2nc(-c3ccccn3)cc(C(=O)Nc3ccc(S(=O)(=O)Nc4cc(C)on4)cc3)c2c1 | 8.05% (inactive) |  |
| Cc1cc(C)cc(NC(=O)CCc2nc3ccccc3[nH]2)c1 | -11.3% (inactive) |  |
| O=c1[nH]c2cc(Br)cnc2nc1/C=C(\O)c1ccc(F)cc1 | -12.9% (inactive) |  |

| SMILES | activity, negative = inhibition | AC50 |
| --- | --- | --- |
| CN(C)c1ccc(C(c2ccc(N(C)C)cc2)c2ccc([N+](=O)[O-])cc2)cc1 | 14% [at 11.4 µM] (inactive) |  |
| COc1cccc(Cn2c(=O)c(-c3cccc(C#N)c3)nc3cnc(Nc4ccccc4)nc32)c1 | 0.752% (inactive) |  |
| COc1ccc2c(c1)-c1ccccc1S(=O)(=O)N2C(C)=O | 9.83% (inactive) |  |
| COc1ccc2c(=O)c(-c3ccccc3)c(C)oc2c1 | 1.82% (inactive) |  |
| Cn1c(-c2ccc3c(c2)OCO3)cc(=O)c2ccccc21 |  | 1.58 µM (active) |
| c1ccc(-c2ccc3c(c2)c2c4n3CCN=C4CCC2)cc1 | -14.4% (inactive) |  |
| COc1ccccc1CNc1ncnc2ccc(-c3ccccc3CN(C)C)cc12 |  | 2.51 µM (active) |
| CC(=O)OC[C@@H]1O[C@@H](O/N=C2/C[C@@H](O)[C@@H](O)[C@@H]3[C@H]4C(=O)N(c5ccc(F)cc5F)C(=O)[C@@H]4CC[C@H]23)[C@H](OC(C)=O)[C@H](OC(C)=O)[C@@H]1OC(C)=O |  | 3.16 µM (active) |
| Nc1ccc(-c2nc3c(Cl)c(N)ccc3[nH]2)cc1 | -29.2% (inactive) |  |
| Cc1cccc(NC(=O)C23CCC(C)(C2Br)C3(C)C)c1 (stereo unspecified) | -22.6% (inactive) |  |
| COC(=O)[C@H](C)[C@H]1C[C@]1(C)[C@H](NC(=O)OCc1ccccc1)c1ccccc1 | 5.73% (inactive) |  |
| O=C(O)c1ccccc1Nc1cccc(OCc2ccc3ccccc3n2)c1 |  | 7.94 µM (active) |
| CC1(C)Cc2c(sc3nc(-c4ccccc4)n(N)c(=O)c23)CO1 | -5.96% (inactive) |  |
| N#Cc1cccc(-c2nc3cnc(N4CCNCC4)nc3n(C3CC3)c2=O)c1 | 2.08% (inactive) |  |
| COc1cccc(-c2cncnc2NC2CCNCC2)c1 | -13.3% (inactive) |  |
| Fc1ccc(CN(C2=NCCN2)c2c(Cl)cccc2Cl)cc1 |  | 1.26 µM (active) |
| Cc1ccc([C@@H](O)c2cnc(C)n2Cc2ccccc2)cc1 |  | 0.631 µM (active) |
| O=C1CCC(c2ccc(-n3ccnc3)cc2)=NN1 |  | 2.51 µM (active) |
| Cc1nc2cnc(N(C)C)nc2n(C2CC2)c1=O | -4.46% (inactive) |  |
| CCC(C)(C(=O)NC1CCCC1)N(C(=O)c1ccccn1)c1ccccc1 (stereo unspecified) |  | inactive |
| Cc1onc(-c2c(Cl)cccc2Cl)c1C(=O)Nc1ccc2c(c1)OCO2 |  | 7.08 µM (active) |
| COc1cccc(/C=N/NC(=O)c2nc(-c3ccccc3)cc(-c3ccccc3)n2)c1 | 41.9% (inactive) |  |
| Cc1cc(/C=N\NC(=O)c2cccs2)c(C)n1-c1ccc2ncccc2c1 | -27.7% (inactive) |  |
| Cc1c(-c2ccc(O)cc2)nn(-c2ccc(O)cc2)c1-c1ccc(OCCN2CCCCC2)cc1 | 2.1% (inactive) |  |
| CC(C)[C@H](NC(=O)OC(C)(C)C)[C@@H](O)CC(=O)C(C)(C)C | 3.85% [at 11.4 µM] (inactive) |  |
| C[C@@]12CCC(=O)C=C1CC[C@H]1[C@@H]2[C@@H](O)C[C@]2(C)[C@@H]1CC[C@@]2(O)C(=O)COC(=O)C1CCCC1 | 8.32% [at 11.4 µM] (inactive) |  |

| SMILES | activity, negative = inhibition | AC50 |
| --- | --- | --- |
| COC(=O)c1ccc(N2CCN(CC(=O)c3ccc(-c4ccccc4)cc3)CC2)c([N+](=O)[O-])c1 |  | 12.6 µM (active) |
| CCCc1nnc(SCC(=O)N2C(C)CCCC2C)n1CCCOC (stereo unspecified) | 0.151% (inactive) |  |
| O=c1c(-c2cccc(F)c2)nc2cncnc2n1-c1ccccc1 | -9.29% (inactive) |  |
| CCN(CC)S(=O)(=O)c1cccc(C(=O)N[C@H](C(=O)OCC(=O)NC(=O)NC)C(C)C)c1 | 10.5% (inactive) |  |
| CCOc1ccc(NC(=O)c2ccc(OC)cc2)cc1 | -3.36% (inactive) |  |
| COc1ccccc1NC(=O)C(C/C=C(\C)Cl)C(C)=O (stereo unspecified) | -14% (inactive) |  |
| CCOC(=O)N1CCN(C(=O)CN(C)S(=O)(=O)c2ccc3c(c2)C(C)(C)C(=O)N3C)CC1 | 20.2% (inactive) |  |
| COc1ccccc1Cn1c(=S)[nH]c2cc(C(=O)N3CCN(C)CC3)ccc2c1=O | 2.19% (inactive) |  |
| Cc1nn2c3c(cnc2c1-c1ccccc1)C(=O)CC(c1ccccc1)C3 (stereo unspecified) | -5.55% (inactive) |  |
| COC(=O)N1CCC2(CC1)CCN(c1ccncc1)CC2 | 3.16% (inactive) |  |
| CN1CCCC2(CCN(C(=O)c3cnccn3)CC2)C1 | -1.38% (inactive) |  |
| O=C(CSc1ncnc2nc[nH]c12)c1ccccc1 | -6.92% [at 11.4 µM] (inactive) |  |
| Cc1ccc(NC(=O)C2CCN(S(C)(=O)=O)CC2)cc1 | -4.08% (inactive) |  |
| Cc1cc(C(=O)O)c(=O)[nH]c1C | 15.7% (inactive) |  |
| CCNc1ncc2nc(CCc3ccccc3)c(=O)n(CCC#N)c2n1 |  | 0.158 µM (active) |
| C=C(Br)CN(C)CC(=C)Br | 9.77% [at 11.4 µM] (inactive) |  |
| C[C@@H](C(=O)NCCF)[C@H]1C[C@]1(C)[C@H](NC(=O)OCc1ccccc1)c1ccccc1 |  | 6.31 µM (active) |
| S=c1[nH]nc(CCc2ccccc2)n1Cc1ccccc1 | -22.7% (inactive) |  |
| COc1ccc(Oc2ncc3nc(C)c(=O)n(-c4ccc(OC)cc4)c3n2)cc1 | -5.24% (inactive) |  |
| O=C(N/N=C\c1ccc(-c2ccccc2[N+](=O)[O-])o1)C1COc2cc3ccccc3cc2O1 (stereo unspecified) | 4.5% (inactive) |  |
| Cc1cnc(CNc2cc(-c3ccccc3Cl)ncn2)cn1 | -20.6% (inactive) |  |
| COC(=O)c1nnn(Cc2ccccc2)c1N | -25.1% (inactive) |  |
| COc1ccc2[nH]cc(CCNc3ncnc4ccc(-c5ccccc5OC)cc34)c2c1 |  | 3.98 µM (active) |
